Experiment [1] deals with PDPK1.
Experiment [2] relates to PHK.
In experiment [3] the test system is PIK3C2B.
In experiment [4] the test system is PIK3C3.
For experiment [5], the system named is PIM1.
Experiment [6] has as its system PIM2.
Experiment [7] relates to PIM3.
Experiment [8] relates to PIP4K2C.
Experiment [9] relates to PIP5K1C.
Experiment [10] relates to PIP5K2C.
Experiment [11] relates to PLK1.
In experiment [12] the test system is PLK2.
Experiment [13] deals with PLK3.
The test system of experiment [14] is PRK2.

Each structure is given as a SMILES string.

Regarding `CC[C@@H]1CO[C@H](C(=O)Nc2ccccc2)CN1c1cc(-c2ccc3c(N)n[nH]c3c2)nc(NC)n1` [GSK2376236], the Kinases covered result in experiment [1] is recorded as “PDPK1”.

Turning to `CNc1nc(-c2ccc3c(N)n[nH]c3c2)cc(N2C[C@@H](C(=O)Nc3ccccc3)CC[C@H]2C)n1` [GSK2298859], in experiment [1], the Kinases covered result is “PDPK1”.

For the compound `FC1=CC(C3=NC2=CC(OC)=C(OC)C=C2C(N[C@H]4[C@H]([C@](C)(O)C)CNC4)=N3)=C(O)C=C1.Cl.Cl` [CCT241533], in experiment [2], the Kinases covered entry is “PHK”.

Regarding `COc1ccc(-c2cc3c(C)nc(N)nc3n([C@H]3CC[C@H](OCCO)CC3)c2=O)cn1` [PFE-PKIS 29], the Kinases covered entry in [3] is reported as “PIK3C2B”.

Turning to `COc1ccc(-c2cc3c(C)nc(N)nc3n([C@H]3CC[C@H](O)CC3)c2=O)cn1` [PFE-PKIS 40], the Kinases covered entry in [3] is “PIK3C2B”.

For the compound `O=c1cc(N2CCOCC2)nc2n(Cc3ccccc3F)ccn12` [GSK2297428], the Kinases covered entry in [4] is “PIK3C3”.

In the case of `Cc1nnc(-c2ccc3occ(-c4ccc(S(C)=O)cc4)c3c2)[nH]1` (stereo not shown) [TPKI-85], the Kinases covered result in experiment [4] was “PIK3C3”.

For `CCn1c(-c2nonc2N)nc2cncc(C(=O)N3CC[C@H](N)C3)c21.Cl` [SB-772077-B], the Kinases covered result in [5] is on record as “PIM1”.

With `O=C1Nc2ccc(I)cc2C1=Cc1cc(Br)c(O)c(Br)c1` [GW305074X], the Kinases covered entry in experiment [6] is reported as “PIM2”.

For the compound `NCC1CNC(=O)c2cc3ccc(C(=O)Nc4cccnc4)cc3n2C1` (stereo not shown) [BI00614644], in experiment [7], the Kinases covered entry is “PIM3”.

With `Nc1nccc(-c2c(-c3ccc(F)cc3)ncn2C2CCN(Cc3ccccc3)CC2)n1` [SB-219980], the Kinases covered entry in experiment [8] is given as “PIP4K2C”.

Take `O=C(c1ccc(-c2cc(-c3c[nH]nc3-c3ccccn3)ccn2)cc1)N1CCCC1` [GW792479]: the Kinases covered result in experiment [8] is reported as “PIP4K2C”.

As for `CC(C)N1CC(=O)N(C)c2cnc(Nc3cccc(S(=O)(=O)CCN4CCOCC4)c3)nc21` [BI00009348], the Kinases covered entry in [9] is listed as “PIP5K1C”; in experiment [10] it was “PIP5K2C”.

Turning to `CCCc1cc(N2CCCN(C)CC2)nc2sc3c(N)ncnc3c12` [BI00604564], the Kinases covered entry in experiment [9] is given as “PIP5K1C”.

With `Cc1cc(NC(=O)c2cccc(NC(=O)/C=C/CN(C)C)c2)ccc1Nc1nccc(-c2cccnc2)n1` [JNK-IN-7], the Kinases covered result in experiment [10] is reported as “PIP5K2C”.

On to `C[C@@H](Oc1cc(-n2cnc3ccc(CN4CCN(C)CC4)cc32)sc1C(N)=O)c1ccccc1C(F)(F)F` [GSK461364], for which the Kinases covered entry in experiment [11] was “PLK1”.

`COc1cc2ncn(-c3cc(OCC4CCCO4)c(C(N)=O)s3)c2cc1OC` (stereo not shown) [GSK204607]: the Kinases covered result is listed as “PLK1” in experiment [11], “PLK2” in experiment [12] and “PLK3” in experiment [13].

Turning to `COc1cc2ncn(-c3cc(OCc4ccncc4)c(C(N)=O)s3)c2cc1OC` [GSK336313], the Kinases covered entry in [12] is given as “PLK2”.

In the case of `CCn1c(-c2nonc2N)nc2cncc(CNC3CCNCC3)c21` [SB-747651A], the Kinases covered entry in experiment [14] was “PRK2”.
